In ChEMBL document CHEMBL3988442, “University of Dundee, Small-Polar-MMV Screening Library” (2021):

The compounds below were run against AMP-activated protein kinase, AMPK (Homo sapiens) (UniProt P54646+O43741+P54619+Q9UGJ0+Q9Y478+Q13131+Q9UGI9) (assay: AMP-dependent Kinase enzyme assay. An in vitro enzyme assay that detects ADP turnover that is directly proportional to AMPK activity. This uses naive AMPK that is activated during the assay with MK-8722). Settings: 30 µM.
Format: functional
Parameters: scale not given: direction of the effect not stated beside the values
Work on Cc1nccn1CCCN1CCCC(c2nccn2CC2CCC2)C1 (centres undefined) yielded a Percent Effect of 1.25%.
Cc1cnn(C2CN(CC(O)COc3ccc(C#N)cc3)C2)c1 (centres undefined) showed a Percent Effect of -78.4%.
Work on Cc1nc2n(n1)CC(NCc1ccc(Cl)c3cccnc13)CC2 (centres undefined) yielded a Percent Effect of 9%.
For O=C(NCCN1CCNC1=O)c1cnc(-c2cccnc2)nc1, the Percent Effect was 6.47%.
Compound O=C(NCCc1cc(N2CCOCC2)nc(NC2CC2)n1)C1CC1 has a Percent Effect of 23.1%.
Work on O=C(CN1CCC(c2nnc(C(F)(F)F)o2)CC1)Nc1cccc(Cl)c1 yielded a Percent Effect of -5.71%.
In the case of NC(=O)NC1(C(=O)N2CCc3c(Cl)cccc3C2)CCCCC1, the Percent Effect is reported as -3.74%.
Compound COCCNC(=O)c1cnc(C)nc1C has a Percent Effect of 3.33%.
Work on Cc1ccc(CCc2nc(C3CCOC3)no2)o1 (centres undefined) yielded a Percent Effect of 10.1%.
For OCCOCCNCC1(c2ccc(F)cc2)CCOC1 (centres undefined), the Percent Effect was -5.55%.
Cc1cnn(CC2CCN(CC(O)Cn3cccn3)CC2)c1 (centres undefined) showed a Percent Effect of 11.8%.
CC(c1ncc(-c2ccccc2)o1)N1CCN(C(=O)C(C)(C)C)CC1 (centres undefined) showed a Percent Effect of 12.7%.
Cc1noc(C)c1CN(C)C(=O)c1nc(N2CCCC2)ncc1Cl gave a Percent Effect of 3.43%.
CCS(=O)(=O)N1CCCN(CCCOC)CC1 showed a Percent Effect of 19%.
CCC(NC(=O)c1cc(NC(C)=O)ccc1Cl)c1cc(C)ccn1 (centres undefined) gave a Percent Effect of 2.39%.
Work on CCSc1cccc(NCc2cccnc2)c1 yielded a Percent Effect of -1.67%.
For Cc1cccnc1NC(=O)c1ccc(F)c(S(=O)(=O)N2CCC2)c1, the Percent Effect was -5.84%.
Cc1nn(C)c2nc(N3CCCCC3c3ccc(F)cc3)sc12 (centres undefined) gave a Percent Effect of 3.9%.
Work on Cc1nc(C2CCCNC2)cc(N2CCc3nc(N)sc3C2)n1 (centres undefined) yielded a Percent Effect of 3.73%.
FC(F)(F)Oc1cccc(CNCc2ccc(-n3cncn3)nc2)c1 showed a Percent Effect of 12.8%.
COc1ccc(CCN(C)C(=O)c2cc(C(C)=O)c[nH]2)cc1OC showed a Percent Effect of -3.69%.
Compound Cc1nn(C)c2nc(NC3CCNCC3)sc12 has a Percent Effect of 0.889%.
Cc1cc(CC(=O)NC2CCCN(c3ccccc3Cl)C2=O)n[nH]1 (centres undefined) gave a Percent Effect of 4.62%.
With O=C(CCc1ccc(Cl)cc1)N[C@@H]1CC[C@@H](O)[C@@H]1O the Percent Effect was 14.5%.
Cc1nccn1-c1nccnc1C1CCCN(C)C1 (centres undefined) gave a Percent Effect of 1.28%.
CC(C)C(CNC(=O)CCn1cncn1)N1CCc2ccccc2C1 (centres undefined) gave a Percent Effect of 0.687%.
With CC1CN(c2ccccc2Cl)C(=O)CN1C(=O)c1c[nH]c(=O)c(Cl)c1 (centres undefined) the Percent Effect was 5.06%.
Compound Cc1ccccc1[C@@H]1CN(CCOCCO)C[C@H]1C(=O)O has a Percent Effect of -1.24%.
With Cc1c(C(=O)NCCCS(C)(=O)=O)cccc1-c1ccccn1 the Percent Effect was 10.6%.
COc1ccc(CN(Cc2ccsc2)CC2CCCO2)cn1 (centres undefined) was tested, and the Percent Effect was 5.75%.
With O=C(c1cc(C2CC2)n[nH]1)N1C[C@H]2CC[C@](O)(c3ccccc3F)[C@H]2C1 the Percent Effect was 16%.
With CCc1c(C)nc2cc(-c3nccn3C)nn2c1N1CCCC(CO)C1 (centres undefined) the Percent Effect was 26%.
For Cc1ccc(N2CC[C@@]3(O)CCN(S(C)(=O)=O)C[C@H]3C2)nn1, the Percent Effect was 0.414%.
With CCCn1nnnc1COC(=O)C1COc2ccc(Cl)cc2C1 (centres undefined) the Percent Effect was 19.7%.
Compound N#CCCN(Cc1ccccn1)C(=O)c1cccc(CN2CCCC2)c1 has a Percent Effect of 0.67%.
With CN1CC2(CCCN(CCOCc3ccccc3)C2)OC1=O (centres undefined) the Percent Effect was -1.54%.
For CC(C)c1ccc(/C=C/CC(=O)NC2CCN(C(N)=O)C2)cc1 (centres undefined), the Percent Effect was 1.32%.
Compound O=C1CCC2(CCNCC2)CN1Cc1nncn1CCc1ccccc1 has a Percent Effect of 14.9%.
For Cc1cc(C)n2c(CNCCNc3ccccc3)cnc2n1, the Percent Effect was -15.1%.
